# Measurements taken from PubChem BioAssay (NCATS).
# Values without a mark were called inactive. Records with an inconclusive call do not appear. A call without a number means that no potency is given here. Activity calls are given as the source filed them. Calls follow the shape of the dose curve; as a rule, active = well fitted curve in the direction sought with a large enough effect; inconclusive = small, poorly fitted or top-dose-only effect, or another doubt; inactive = no such curve, though single readings can be large; an effect the other way counts as inactive or inconclusive.
# Legend:
# [1] = Cellular Toxicity (caspase-3) NIH 3T3 (AID 666);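 also: caspase signal read after 16 h compound exposure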
# How it was run: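 Concentration-response qHTS in NIH 3T3 mouse fibroblasts scores caspase-3/7 activation as rising luminescence after 16 hr compound exposure. Signals are scaled between DMSO-only and 100 uM tamoxifen.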
# [2] = Cellular Toxicity (caspase-3) Renal Proximal Tubule (AID 667); conditions: renal proximal tubule cells; at 91.7 µM (top of the series) unless noted;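 also: cells exposed to compound for 16 hours at 37 °C before detection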
# How it was run: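 AC50 derived by standard Hill fit of concentration-response data, normalized between DMSO basal and 10 uM staurosporine as 100% stimulation. Cells: primary rat kidney proximal tubule, 16 h treatment at 37 °C.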
# [3] = molecular target: Cytochrome P450 3A4 (Homo sapiens) (UniProt P08684); assay: qHTS Assay for Activators of Cytochrome P450 3A4 (AID 885); also: nearly all actives have a fitted effect of over 65% in size
# Sequence of Cytochrome P450 3A4 (Homo sapiens) (P08684 whole entry, looked up): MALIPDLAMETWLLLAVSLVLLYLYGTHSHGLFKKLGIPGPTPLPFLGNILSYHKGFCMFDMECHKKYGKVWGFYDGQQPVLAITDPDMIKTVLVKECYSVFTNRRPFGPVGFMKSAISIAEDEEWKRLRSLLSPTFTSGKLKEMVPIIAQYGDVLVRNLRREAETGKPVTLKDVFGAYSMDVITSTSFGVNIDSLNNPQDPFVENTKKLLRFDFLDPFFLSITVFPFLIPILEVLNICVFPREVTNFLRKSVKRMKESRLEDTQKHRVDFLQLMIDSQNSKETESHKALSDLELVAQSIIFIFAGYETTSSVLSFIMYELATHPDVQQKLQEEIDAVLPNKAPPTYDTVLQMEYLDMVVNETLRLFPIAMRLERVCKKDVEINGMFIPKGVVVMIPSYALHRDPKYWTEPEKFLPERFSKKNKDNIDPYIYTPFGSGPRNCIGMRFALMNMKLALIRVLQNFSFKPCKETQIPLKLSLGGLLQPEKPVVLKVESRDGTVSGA
# How it was run: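 20nM CYP3A4 + 25uM Luciferin-PPXE (=KM), 200mM KPO4; cpd 10 min RT; NADPH regen, 60 min RT; stop w/ detection buffer, 20 min; luminescence. Normalized to 57 uM ketoconazole.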
# [4] = molecular target: Cytochrome P450 3A4 (Homo sapiens) (UniProt P08684); assay: qHTS Assay for Inhibitors and Substrates of Cytochrome P450 3A4 (AID 884); also: nearly all actives have a fitted effect of over 50% in size; also: potency is read from the fitted curve at half-maximal effect
# How it was run: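 20 nM human CYP3A4 with 25 uM Luciferin-PPXE (at KM) in 200 mM KPO4, preincubated 10 min with compound; NADPH regeneration started a 60 min RT reaction. Luciferin detected by luminescence, normalized to 57 uM ketoconazole as full inhibition.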
# [5] = molecular target: Guanine nucleotide-binding protein G(i) subunit alpha-1 (Homo sapiens) (UniProt P63096); assay: qHTS Assay for Inhibitors of RGS12 GoLoco Motif Activity (Green Fluorophore) (AID 879);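 also: negative values mean loss of peptide binding seen as reduced polarization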
# Sequence of Guanine nucleotide-binding protein G(i) subunit alpha-1 (Homo sapiens) (P63096 whole entry, looked up): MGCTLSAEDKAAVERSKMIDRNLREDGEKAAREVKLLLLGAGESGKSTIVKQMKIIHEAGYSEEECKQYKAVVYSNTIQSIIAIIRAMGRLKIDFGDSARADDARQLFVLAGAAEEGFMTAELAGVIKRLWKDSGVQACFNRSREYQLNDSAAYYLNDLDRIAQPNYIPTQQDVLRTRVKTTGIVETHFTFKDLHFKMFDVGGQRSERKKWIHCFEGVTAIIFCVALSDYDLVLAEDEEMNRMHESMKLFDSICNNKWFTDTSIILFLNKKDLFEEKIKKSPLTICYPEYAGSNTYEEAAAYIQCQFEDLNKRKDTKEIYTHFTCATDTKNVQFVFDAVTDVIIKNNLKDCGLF
# How it was run: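 Fluorescence polarization assay: 50 nM Gαi1 with 10 nM FITC-labeled RGS12 GoLoco peptide in 10 mM Tris pH 7.5, 150 mM NaCl, 0.1 mM GDP, 0.05% NP40, 10 min at room temperature with compound.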
# [6] = Confirmation and Secondary Assay for Modulators of Hemoglobin Beta Chain Splicing at IVS2 654 locus (AID 910);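 also: HeLa cells stably carrying EGFP split by mutant beta-globin IVS2-654 intron; per-well total GFP intensity by laser scanning cytometry after 2-day treatment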
# How it was run: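 Readout: per-well total peak green fluorescence (488 nm ex, 500–520 nm em) from objects 5–250 µm, reflecting correct splicing of an EGFP-654 reporter. Compounds were applied for 2 days at 37 °C to overnight-plated HeLa EGFP-654 cells; controls were DMSO and 500 nM IVS2-654 PNA.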
# [7] = molecular target: Cytochrome P450 2C9 (Homo sapiens) (UniProt P11712); assay: qHTS Assay for Inhibitors and Substrates of Cytochrome P450 2C9 (AID 883); also: potency is read from the fitted curve at half-maximal effect; nearly all actives have a fitted effect of over 60% in size
# Sequence of Cytochrome P450 2C9 (Homo sapiens) (P11712 whole entry, looked up): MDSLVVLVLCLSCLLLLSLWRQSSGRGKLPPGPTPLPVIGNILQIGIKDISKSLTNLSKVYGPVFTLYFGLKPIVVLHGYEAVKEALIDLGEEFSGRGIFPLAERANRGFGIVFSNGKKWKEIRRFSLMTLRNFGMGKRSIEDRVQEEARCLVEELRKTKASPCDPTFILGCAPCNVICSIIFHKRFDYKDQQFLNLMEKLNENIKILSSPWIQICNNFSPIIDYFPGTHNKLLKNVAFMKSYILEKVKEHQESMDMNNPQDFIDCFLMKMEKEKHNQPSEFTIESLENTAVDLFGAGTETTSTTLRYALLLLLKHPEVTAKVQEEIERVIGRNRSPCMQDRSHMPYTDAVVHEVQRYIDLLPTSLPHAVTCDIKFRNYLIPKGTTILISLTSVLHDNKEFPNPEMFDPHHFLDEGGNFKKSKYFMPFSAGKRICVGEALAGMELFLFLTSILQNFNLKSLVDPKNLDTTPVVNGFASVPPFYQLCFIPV
# How it was run: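 Inhibition of CYP2C9 is scored as loss of luminescence, with 57uM sulphaphenazole defining 100% inhibition. Substrate Luciferin-H is used at 100uM, equal to its KM; enzyme at 10nM in 25mM KPO4, 60 min at 37C with NADPH regeneration.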
structure (smiles),measurement,setting,value
C[C@]12CCC(=O)C[C@@H]1CC[C@@H]1[C@@H]2CC[C@]2(C)[C@@H](O)CC[C@@H]12,Potency,[1],inactive
same,caspase-3 activation,[2],0.8%
same,outcome,[3],inactive
Oc1cc(Cl)c(Cl)cc1Cl,Potency,[1],inactive
same,caspase-3 activation,[2],4.35%
same,Potency,[4],inactive
ClC=C(Cl)Cl,Potency,[1],inactive
same,caspase-3 activation,[2],"-7.81% [at 91.7 µM, primary cells freshly taken from rat, solvent-only wells 0%, staurosporine 100%]"
same,Potency,[4],inactive
C[C@H]1CCC[C@H](O)CCCCCc2cc(O)cc(O)c2C(=O)O1,Potency,[1],inactive
same,caspase-3 activation,[2],-5.62%
same,Potency,[4],3.98 µM (active)
same,outcome,[3],inactive
NNC(N)=O,Potency,[1],inactive
same,caspase-3 activation,[2],4.27%
same,Potency,[5],inactive
same,Potency,[4],inactive
[O]=[Cd],Potency,[1],inactive
same,caspase-3 activation,[2],"7.8% [at 91.7 µM, primary cells freshly taken from rat, solvent-only wells 0%, staurosporine 100%]"
same,Potency,[4],inactive
C=CCN=C=S,Potency,[1],inactive
same,caspase-3 activation,[2],"-1.14% [at 91.7 µM, primary cells freshly taken from rat, solvent-only wells 0%, staurosporine 100%]"
same,outcome,[3],inactive
COc1ccc2c(c1OC)C(=O)OC2C1c2cc3c(cc2CCN1C)OCO3 (configuration not stated),Potency,[1],inactive
same,caspase-3 activation,[2],-5.84%
same,outcome,[3],inactive
same,outcome,[6],inactive
C[C@@H]1O[C@H](C[N+](C)(C)C)CS1,Potency,[5],inactive
CC(C)(C)c1cc(C=C(C#N)C#N)cc(C(C)(C)C)c1O,Potency,[5],inactive
same,Potency,[7],0.0316 µM (active)
same,Potency,[4],3.16 µM (active)
same,outcome,[3],inactive
